The nature of experiment [1]: Cell Viability - SK-N-SH (AID 435; calls by dose curve; also: potency is read from the fitted curve at half-maximal effect). Particulars: SK-N-SH neuroblastoma cell viability qHTS. Summed up:
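qHTS cytotoxicity: CellTiter-Glo ATP luminescence after 40 h compound exposure of human neuroblastoma SK-N-SH cells at 37 °C. AC50 derived by Hill-equation fitting, with DMSO as basal and 100 uM tamoxifen as full inhibition.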
On the technique in general: qHTS replaces the single test concentration by a dilution series.

Experiment [2] can be described thus: Cell Viability - N2a (AID 540).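 Also: plate controls were DMSO alone for no effect and tamoxifen control for full effect; nearly all actives have a fitted effect of over 45% in size.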 The note with it: N2a mouse neuroblastoma cell viability; activity change, negative = cytotoxicity: at 92.2 µM (top of the series). The procedure, abridged:
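In this qHTS cytotoxicity screen, ATP-dependent luciferase luminescence reports viable N2a cells after a 40 hr compound exposure in complete culture medium. Potencies are AC50 values from standard Hill equation fits.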

Experiment [3] is described as follows: Cell Viability - Renal Proximal Tubule (AID 545).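 Also: cells exposed to compound for 40 hours; nearly all actives have a fitted effect of over 40% in size.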 The note with it: renal proximal tubule cells viability; series mostly up to 91.7 µM. Summed up: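 Viability taken as intracellular ATP (CellTiter-Glo luminescence) after 40 hr, 37 °C compound treatment of primary proximal tubule cells from rat kidney, 1000 cells/well; Hill-equation fits of qHTS concentration-response data gave AC50.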

The nature of experiment [4]: Cellular Toxicity (caspase-3) Jurkat (AID 655).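 Also: cells exposed to compound for 16 h at 37 °C before reading.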 The note with it: Jurkat caspase-3 activation, luminescence; caspase-3 activation: at 92.2 µM (top of the series), DMSO = 0%, tamoxifen = 100%. The procedure, abridged: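 Luminescent Caspase-Glo 3/7 read-out (20 min, room temperature) after 16 h compound treatment at 37 C of 5000 Jurkat cells per well. AC50 derived by Hill-equation fitting, scaled between DMSO basal and 100 uM tamoxifen stimulation.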

A short description of experiment [5]: Cellular Toxicity (caspase-3) MRC-5 (AID 659). The note with it: MRC-5 cells, luminescence, normalized: DMSO 0%, 10 µM staurosporine 100%; series mostly up to 91.7 µM. Summed up:
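Luminescent Caspase-Glo 3/7 read-out (1 h, room temperature) after a 16 h, 37 °C compound exposure of MRC-5 lung fibroblasts at 1500 cells/well. Concentration-response AC50 from Hill equation; 0% DMSO, 100% 10 uM staurosporine.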

A short description of experiment [6]: Cell Viability - LYMP2-001 (AID 921).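 Also: 0% = DMSO only and full inhibition = tetraoctylammonium bromide control wells; nearly all actives have a fitted effect of over 70% in size.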 The note with it: LYMP2-001 lymphoblastoid cell viability; series mostly up to 92.2 µM. The procedure, abridged:
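Cellular ATP loss read by luciferase luminescence after 24 h compound exposure at 37 C in complete medium. LYMP2-001 lymphoblastoid cells, 2500/well; qHTS concentration-response data fitted with Hill equation for AC50.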

A short description of experiment [7]: MultiTox-Fluor Cytotoxicity Assay - LYMP1-002 - Dead Cells (AID 960). Also: nearly all actives have a fitted effect of over 60% in size. Also: potency is read from the fitted curve at half-maximal effect. The note with it: LYMP1-002 lymphoblastoid cells, dead-cell protease fluorescence; series mostly up to 46.1 µM. The procedure, abridged: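 Concentration-dependent increases in membrane-leaked protease activity are quantified in LYMP1-002 cells after 16 hr treatment; values are normalized against DMSO and tetraoctylammonium bromide (15 uM) controls and AC50 derived by Hill modeling.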

Experiment [8] in a line: Cell Viability - LYMP2-005 (AID 967).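 Also: plate controls were DMSO only for no effect and 92 µM tetraoctylammonium bromide control for full effect.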 Particulars: LYMP2-005 lymphoblastoid cell viability; series mostly up to 92.2 µM. Summed up:
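LYMP2-005 human lymphoblastoid cells (2500/well) were treated with compounds for 24 h at 37 C. Intracellular ATP was then measured by CellTiter-Glo luminescence after 30 min at room temperature. AC50 values came from Hill-equation fits of qHTS concentration-response data.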

Experiment [9] is described as follows: Cell Viability - LYMP2-015 (AID 971).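 Also: 0% = DMSO only and full effect = 92 µM tetraoctylammonium bromide; nearly all actives have a fitted effect of over 55% in size.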 The note with it: LYMP2-015 lymphoblastoid cell viability; series mostly up to 92.2 µM. Summed up:
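AC50 values reflect Hill-model fits of ATP-based luminescence (CellTiter-Glo) from a human lymphoblastoid line, 2500 cells/well, treated 24 hr at 37 C.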

Experiment [10] can be described thus: Cell Viability - LYMP2-002 (AID 977).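 Also: plate controls were DMSO only for no effect and 92 µM tetraoctylammonium bromide for full effect.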 Particulars: LYMP2-002 lymphoblastoid cell viability, qHTS; series mostly up to 92.2 µM. The procedure, abridged: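 Human lymphoblastoid cells (2500/well) in complete medium were preincubated 5 hr at 37 C, then exposed to compounds for 24 hr at 37 C. Intracellular ATP was read by CellTiter-Glo luminescence; AC50 came from Hill-equation concentration-response fits.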

Experiment [11] is described as follows: Cell Viability - LYMP2-010 (AID 981). Also: % is scaled to controls: 0 for no effect and ±100 for the full control effect; nearly all actives have a fitted effect of over 55% in size. The note with it: LYMP2-010 lymphoblastoid cell viability, qHTS; series mostly up to 92.2 µM. Summed up: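 This 24 hr viability screen uses LYMP2-010 lymphoblastoid cells, quantifies ATP via luciferase luminescence, and derives AC50 from Hill fits of qHTS concentration-response data.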
A short description of experiment [12]: Cell Viability - LYMP2-020 (AID 986).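 Also: plate controls were DMSO only for no effect and tetraoctylammonium bromide at 92 µM for full effect; nearly all actives have a fitted effect of over 55% in size.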 Particulars: series mostly up to 92.2 µM. The procedure, abridged:
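Cells at 2500 per well receive a 24 hr compound exposure at 37 C. Viability is measured as ATP-dependent luciferase luminescence, with AC50 modeled from qHTS concentration-response curves.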

Experiment [13] in a line: Cell Viability - LYMP2-022 (AID 987).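 Also: 0% = DMSO alone and full effect = tetraoctylammonium bromide at 92 µM; nearly all actives have a fitted effect of over 55% in size.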 The note with it: LYMP2-022 lymphoblastoid cell viability; series mostly up to 92.2 µM. Summed up:
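In this qHTS cytotoxicity screen, compound titrations were incubated 24 hr at 37 C with human lymphoblastoid cells in complete medium. Luciferase-based ATP luminescence provided the viability signal.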

Experiment [14] in a line: qHTS assay for small molecule agonists of retinoid X receptor alpha signaling (AID 588544). Particulars: HEK293T RXRa-UAS-bla, beta-lactamase reporter, 18 h; 530 nm emission.
Experiment [15] has as its target Thyroid hormone receptor beta (Homo sapiens) (UniProt P10828). Put plainly: qHTS assay for small molecule agonists of thyroid hormone receptor beta signaling (AID 588545; calls by dose curve). The note with it: TR-UAS-bla GripTite HEK 293, beta-lactamase ratio, agonist mode, 18 h; series mostly up to 76.7 µM. Summed up: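 HEK 293 TR-UAS-bla; agonist mode; 18 hrs, 37 C; CCF4, ex 405/em 460 and 530 nm; norm. T3 10 nM = 100%, DMSO = 0%; Hill fit → EC50, efficacy.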

A short description of experiment [16]: qHTS assay for small molecule antagonists of retinoid X receptor alpha signaling (AID 588546; active = well fitted inhibition curve with a large enough effect in the signal ratio, with a control signal flat, not every such curve was filed as active; the % refers to the signal ratio;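 also: cells stimulated with 9-cis-retinoic acid as agonist; % is scaled to controls: 0 for no effect and ±100 for the full control effect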). Particulars: HEK293T RXRa-UAS-bla, beta-lactamase ratio, antagonist mode; measured here: W530 green channel, cytotoxicity proxy. The procedure, abridged:
(§1)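 Beta-lactamase reporter inhibition, read as CCF4 fluorescence ratio (ex 405, em 460/530 nm) after 2 h at RT. HEK293T UAS-bla cells, 2500/well, were stimulated with 9-cis-RA at 500 or 100 nM final alongside test compound for 18 h at 37 C.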

For experiment [17], the target named is Retinoic acid receptor RXR-alpha (Homo sapiens) (UniProt P19793). Described as above. Particulars: HEK293T RXRa-UAS-bla, beta-lactamase ratio, antagonist mode. Summed up:
as §1

In experiment [18] the target is Thyroid hormone receptor beta (Homo sapiens) (UniProt P10828). Put plainly: qHTS assay for small molecule antagonists of thyroid hormone receptor beta signaling (AID 588547; active = well fitted inhibition curve with a large enough effect in the signal ratio, with a control signal flat, not every such curve was filed as active; the % refers to the signal ratio;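 also: cells stimulated with 0.4 nM T3 agonist during compound exposure; % is scaled to controls: 0 for no effect and ±100 for the full control effect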). The note with it: TR-UAS-bla HEK293, beta-lactamase ratio, antagonist mode, 18 h. Summed up: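 Inhibition of T3-driven (0.4nM final) beta-lactamase reporter activity was measured over 0.59 nM to 92 uM compound after 18 h at 37 C. The cells were GripTite HEK293 TR-UAS-bla in charcoal/dextran-stripped serum, with CCF4 ratio read-out and IC50 from Hill fits.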

The target of experiment [19] is Tumor necrosis factor (Homo sapiens) (UniProt P01375). The experiment can be described thus: qHTS assay to identify small molecules that stimulate Tumor Necrosis Factor-alpha (TNF-alpha) secretion (AID 651757; active = well fitted curve in the direction sought with a large enough effect in the signal ratio; the % refers to the signal ratio; also: 0% is about no effect). The note with it: Human cells, HTRF 665/615 ratio; series mostly up to 92.2 µM. The procedure, abridged: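 Using 3000 THP-1 cells per well, compounds and controls were applied for 17 hrs at 37 C. Detection followed with two labeled anti-TNF-alpha antibodies (cryptate donor, XL665 acceptor) for 3 hr at room temperature, measured by TR-FRET.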

Experiment [20] addresses Cytochrome P450 3A4 (Homo sapiens) (UniProt P08684). Put plainly: qHTS Assay for Inhibitors and Substrates of Cytochrome P450 3A4 (AID 884). Also: nearly all actives have a fitted effect of over 50% in size. Also: potency is read from the fitted curve at half-maximal effect. Particulars: recombinant CYP3A4, Luciferin-PPXE luminescence; series mostly up to 57.1 µM. The procedure, abridged: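 Luminescent readout of luciferin produced by CYP3A4 (20 nM) dealkylation of Luciferin-PPXE, 25 uM (its KM). NADPH-driven reaction ran 60 min at RT after 10 min compound preincubation; data scaled to 57 uM ketoconazole as 100% inhibition.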

Consider four compounds from PubChem BioAssay (NCATS).

“And” between values parts separate entries of the source, which are not always exact repeats. Equal entries are not always repeated. Results filed as inconclusive are left out. The source made the active and inactive calls. Unless noted, calls follow the shape of the dose curve; as a rule, active = well fitted curve in the direction sought with a large enough effect; inconclusive = small, poorly fitted or top-dose-only effect, or another doubt; inactive = no such curve, though single readings can be large; an effect the other way counts as inactive or inconclusive. Bounds are passed on as bounds.

Sequence of Retinoic acid receptor RXR-alpha (Homo sapiens) (P19793 whole entry, looked up): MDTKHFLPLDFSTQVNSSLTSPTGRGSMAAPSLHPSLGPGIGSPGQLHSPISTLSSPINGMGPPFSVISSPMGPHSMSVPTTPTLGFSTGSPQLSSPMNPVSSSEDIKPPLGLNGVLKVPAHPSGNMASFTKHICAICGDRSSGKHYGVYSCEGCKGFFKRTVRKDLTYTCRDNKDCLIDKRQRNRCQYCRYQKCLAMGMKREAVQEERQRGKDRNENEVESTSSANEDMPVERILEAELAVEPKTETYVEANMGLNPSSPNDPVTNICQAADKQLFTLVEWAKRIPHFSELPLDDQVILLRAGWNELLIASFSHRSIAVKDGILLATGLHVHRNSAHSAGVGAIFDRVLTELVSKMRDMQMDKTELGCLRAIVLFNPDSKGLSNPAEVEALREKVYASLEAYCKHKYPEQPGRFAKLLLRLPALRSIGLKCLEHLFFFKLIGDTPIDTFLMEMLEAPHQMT
Sequence of Cytochrome P450 3A4 (Homo sapiens) (P08684 whole entry, looked up): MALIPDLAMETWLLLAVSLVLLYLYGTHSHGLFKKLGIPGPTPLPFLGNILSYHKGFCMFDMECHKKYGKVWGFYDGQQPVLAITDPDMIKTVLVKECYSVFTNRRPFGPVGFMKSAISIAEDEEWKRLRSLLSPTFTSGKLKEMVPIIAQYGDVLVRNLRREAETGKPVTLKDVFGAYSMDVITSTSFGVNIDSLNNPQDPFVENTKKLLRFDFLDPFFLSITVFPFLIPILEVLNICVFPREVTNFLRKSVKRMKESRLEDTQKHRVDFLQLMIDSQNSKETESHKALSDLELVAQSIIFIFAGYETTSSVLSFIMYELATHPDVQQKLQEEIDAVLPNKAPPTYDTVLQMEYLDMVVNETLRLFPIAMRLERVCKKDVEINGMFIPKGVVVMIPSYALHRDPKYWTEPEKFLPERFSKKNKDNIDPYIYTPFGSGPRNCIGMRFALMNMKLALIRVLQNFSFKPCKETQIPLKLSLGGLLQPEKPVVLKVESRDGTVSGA
Sequence of Thyroid hormone receptor beta (Homo sapiens) (P10828 whole entry, looked up): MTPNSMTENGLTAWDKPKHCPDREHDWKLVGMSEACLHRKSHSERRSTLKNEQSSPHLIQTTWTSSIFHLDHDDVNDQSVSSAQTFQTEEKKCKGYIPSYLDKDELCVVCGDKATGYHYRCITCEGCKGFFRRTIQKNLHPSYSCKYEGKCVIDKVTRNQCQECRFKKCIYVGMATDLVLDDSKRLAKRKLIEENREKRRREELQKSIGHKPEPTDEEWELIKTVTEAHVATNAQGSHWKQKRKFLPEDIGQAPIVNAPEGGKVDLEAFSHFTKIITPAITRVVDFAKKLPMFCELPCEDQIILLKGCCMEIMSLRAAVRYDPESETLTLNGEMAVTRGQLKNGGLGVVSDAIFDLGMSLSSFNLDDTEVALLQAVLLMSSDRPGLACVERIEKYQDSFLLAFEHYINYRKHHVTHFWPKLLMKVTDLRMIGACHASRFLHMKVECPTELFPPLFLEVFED
Sequence of Tumor necrosis factor (Homo sapiens) (P01375 whole entry, looked up): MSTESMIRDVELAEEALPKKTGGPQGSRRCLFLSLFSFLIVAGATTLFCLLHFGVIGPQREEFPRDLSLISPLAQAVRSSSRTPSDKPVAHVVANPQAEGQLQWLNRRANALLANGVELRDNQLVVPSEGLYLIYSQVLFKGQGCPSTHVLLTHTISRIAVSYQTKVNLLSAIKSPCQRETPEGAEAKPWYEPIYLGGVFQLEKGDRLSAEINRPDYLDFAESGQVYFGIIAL

As for `CCOP(=S)(OCC)SCCSCC`, in experiment [1], the Potency was > 92 µM (inactive). The Potency entry in experiment [2], in experiment [6], in experiment [7], in experiment [8], in experiment [9] and in [10] was “inactive” throughout. Besides, the Potency entry in experiment [11], in [12], in [13] and in experiment [15] was “inactive” in each case. In addition, the compound was classed as inactive in experiment [3], in [5] and in experiment [19]. For the same compound, the caspase-3 activation in [4] was -2.31% (inactive). Moreover, the max response in [14] was -7.08% and 7.34%; in [16], 7.97% and -18.3%; in experiment [17] it was -3% (inactive) and -2.15% (inactive). Besides, the activity change % (negative = inhibition) in [18] is 6.91% (inactive) and -9.69% (inactive).

Consider `Cc1ccc(OP(=O)(Oc2ccc(C)cc2)Oc2ccc(C)cc2)cc1`, for which the Potency was > 92 µM (inactive) in experiment [1], 7.94 µM (active) in [20] and 25.1 µM (active) in experiment [7]. Also, the compound was called inactive in experiment [3], in experiment [5] and in experiment [19]. Moreover, the caspase-3 activation in [4] was 1.7% (inactive). Moreover, the Potency entry in experiment [6], in [8], in [9], in [10], in experiment [11] and in experiment [12] was “inactive” in each case. Also, the Potency entry in experiment [13] and in [15] was “inactive” in each case. The max response was -17.7% in experiment [14]; -10.5% and -16.2% in experiment [16]; -1.31% (inactive) and -25.6% (inactive) in experiment [17]. For the same compound, the activity change % (negative = inhibition) in experiment [18] is -7.32% (inactive) and 3.64% (inactive).

Consider `CCCBr`, for which the Potency in experiment [1] is > 92 µM (inactive). Moreover, the Potency result in experiment [2], in experiment [20], in [6], in [7], in [8] and in experiment [9] was “inactive” each time. Also, the Potency entry in experiment [10], in experiment [11], in experiment [12], in experiment [13] and in experiment [15] was “inactive” throughout. Also, the outcome in [3], in experiment [5] and in experiment [19] was inactive. Also, the caspase-3 activation in experiment [4] is 0.185% (inactive). Moreover, the max response in experiment [14] was -13.5%; in [16], -1.75%; in experiment [17], 1.56% (inactive). The activity change % (negative = inhibition) in experiment [18] is 3.13% (inactive).

Consider `Cc1ccccc1[N+](=O)[O-]`, for which the Potency in experiment [1] was > 92 µM (inactive). In addition, the Potency entry in experiment [2], in experiment [20], in experiment [6], in experiment [7], in experiment [8] and in experiment [9] was “inactive” in each case. For the same compound, the Potency entry in experiment [11], in experiment [12], in [13] and in experiment [15] was “inactive” in each case. The compound was classed as inactive in [3], in experiment [5] and in experiment [19]. For the same compound, the caspase-3 activation in experiment [4] is 0.646% (inactive). The max response in experiment [14] was -2.95%; in [16], -5.55%; in experiment [17], 10.9% (inactive). Moreover, in experiment [18], the activity change % (negative = inhibition) was 6.46% (inactive).
